In PubChem BioAssay:

Experiment: small-molecule microarray binders of probe aDKK1, primary screen, biochemical, biotinylated probe, 635/667 nm fluorescence (AID 1099);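 further: score merges 667nm spot fluorescence with signal to noise across triplicate slides; reference of the scale not given here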
Conditions: higher = more signal
Work on `COc1ccc([Si](C)(C)[C@H]2[C@H](CC(=O)N3CCC[C@H]3CO)O[C@@]3(C(=O)N(Cc4cccc(N5C(=O)COc6ccccc65)c4)c4ccccc43)[C@@H]2C)cc1` yielded a composite z-score of -0.248.
`CC(=O)OC[C@H]1O[C@H](C#CCCCc2ccccc2)C=C[C@@H]1OC(C)=O` gave a composite z-score of -0.194.
With `CC(C)[C@H](NC(=O)OC(C)(C)C)[C@@H](O)CC(=O)OC(C)(C)C` the composite z-score was -0.298.
In the case of `COCCCNC(=O)[C@]1(CCC(=O)OC(C)(C)C)N=C(c2ccc(OCCCO)cc2)O[C@@H]1c1ccccc1N=[N+]=[N-]`, the composite z-score was 0.314.
`C[C@@H]1C=CCC(=O)OC[C@H](C)C(=O)N[C@@H](C)C(=O)OC1` showed a composite z-score of -0.242.
`COC(=O)[C@@]1(Cc2ccc(F)cc2)[C@H]2c3cc(C(=O)N(C)C)n(Cc4ccc(OC)c(OC)c4)c3C[C@H]2CN1C(=O)c1ccccc1` gave a composite z-score of 1.08.
Compound `CCCCCN1CC=CC23O[C@@H]4C=CCOC(=O)[C@@H]4[C@H]2C(=O)N(CCCCCCO)[C@@H]3C1=O` (stereo not given in full) has a composite z-score of -0.0936.
For `COc1ccc(O[C@H]2C=C[C@@H](c3ccccc3)O[C@@H]2COC(=O)CCC(C)=NO[C@H](C)c2cn([C@@H]3COC[C@H]3O)nn2)cc1`, the composite z-score was -0.226.
Compound `C#C[C@@H]1Oc2ccccc2S(=O)(=O)N2CCC[C@H]12` has a composite z-score of -0.105.
`CC(C)(C)OC(=O)CC[C@]1(C(N)=O)COC(c2ccc(OCCCO)cc2)=N1` showed a composite z-score of 1.59.
`COc1ccc(O[C@H]2C=C[C@@H](c3ccccc3)O[C@@H]2COC(=O)CCC(C)=NOC[C@@H](C)[C@H](OCc2ccccc2)C(C)C)cc1` gave a composite z-score of -0.366.
`Cc1ccc(F)cc1S(=O)(=O)N[C@@H]1CCN(Cc2ccc(CC(C)C)cc2)C1` showed a composite z-score of -0.389.
Work on `CCc1cc2c(nc1CC)CCN(CCC(C)=NOC(C)CN1CCCc3nc(C)c(C)cc31)C2` (stereo not given) yielded a composite z-score of 0.612.
`Cc1ccc(S(=O)(=O)N[C@@H]2COC(=O)[C@H](C)COC(=O)CC=C[C@H]2C)cc1` gave a composite z-score of -0.291.
With `O=C1C[C@@H](O)[C@@H](O)[C@@H]2[C@@H]3C(=O)N(Cc4ccc5c(c4)OCO5)C(=O)[C@@H]3CC[C@@H]12` the composite z-score was -0.159.
`CN1C(=O)[C@@]2(CCC(=O)OC(C)(C)C)N=C(c3ccc(OCCCO)cc3)O[C@H]2c2ccccc21` gave a composite z-score of 0.0179.
In the case of `COCCOC(=O)N1C(=O)[C@@]2(c3cc(C#CC4(O)CCCCCC4)ccc31)[C@H](C(=O)N1CCN(c3ncccn3)CC1)[C@H]1C(=O)O[C@H](c3ccccc3)[C@H](c3ccccc3)N1[C@@H]2c1ccc(OCCO)cc1`, the composite z-score was 0.0932.
In the case of `CCOC(=O)[C@H](CC(C)C)NC(=O)CCC1CC(OC(=O)NCc2cccc3ccccc23)CC2(CCCC(COC(=O)NCCc3ccccc3OC)O2)O1` (stereo not given in full), the composite z-score was -0.141.
In the case of `COC(=O)[C@H](C)NC(=O)CCC1CC(OC(=O)NCc2cccc3ccccc23)CC2(CCCC(COC(=O)NCCc3ccc(Cl)cc3)O2)O1` (stereo not given in full), the composite z-score was -0.299.
Work on `O[C@@H](Cc1ccccc1)[C@H]1C2C=CCCC(c3ccccc3)=C2CN1Cc1cccc(Cl)c1` (stereo not given in full) yielded a composite z-score of -0.0232.
`O=C1[C@H]2[C@H]3[C@H](O)[C@H](O)CC(=NO[C@@H]4O[C@H](CO)[C@@H](O)[C@H](O)[C@H]4O)[C@@H]3CC[C@H]2C(=O)N1Cc1ccccc1` gave a composite z-score of -0.195.
In the case of `COCCOC(=O)N1C(=O)[C@@]2(c3cc(C#CCNC(N)=O)ccc31)[C@H](c1ccccc1OCCO)N1[C@H](c3ccccc3)[C@H](c3ccccc3)OC(=O)[C@H]1[C@@H]2C(=O)N1CCN(c2ncccn2)CC1`, the composite z-score was 0.376.
For `O=C1[C@H]2[C@H]3[C@H](O)[C@H](O)CC(=NO[C@@H]4O[C@H](CO)[C@@H](O)[C@H](O)[C@H]4O)[C@H]3CC[C@H]2C(=O)N1Cc1ccccc1`, the composite z-score was -0.223.
With `CC(C)(C)N1C(=O)[C@H]2[C@H]3[C@H](O)[C@H](O)CC(=NO[C@@H]4O[C@H](CO)[C@@H](O)[C@H](O)[C@H]4O)[C@@H]3CC[C@H]2C1=O` the composite z-score was -0.393.
Compound `O=C1[C@H]2[C@H]3[C@H](O)[C@H](O)CC(=NO[C@@H]4O[C@H](CO)[C@@H](O)[C@H](O)[C@H]4O)[C@H]3CC[C@H]2C(=O)N1C1CCCCC1` has a composite z-score of 0.0533.
Work on `CC[C@@H](c1ccccc1)n1c(=O)n2n(c1=O)[C@H]1[C@H](O)[C@@H]3O[C@@H]3C(=NOCC(C)C)[C@H]1CC2` yielded a composite z-score of -0.187.
Compound `CCCC[C@@H](O)C1=C(C)C[C@H]2C(=O)N(Cc3ccccc3)C(=O)[C@H]2[C@H]1CO` has a composite z-score of -0.407.
In the case of `CC(C)=C1C(=O)C(c2ccccc2)=C2CN3C(=O)N(CCc4ccccc4)C(=O)[C@]3(Cc3ccc(F)cc3)[C@H]21`, the composite z-score was 0.993.
Compound `N#Cc1ccc(NN2C(C(O)c3cc(C(F)(F)F)cc(C(F)(F)F)c3)C=CC3C(=O)N(c4ccccc4)C(=O)C32)cc1` (stereo not given) has a composite z-score of 0.175.
Work on `[N-]=[N+]=NCc1ccccc1[C@@H]1OC(c2ccc(OCCCO)cc2)=N[C@]1(Cc1ccccc1)C(=O)N1CCOCC1` yielded a composite z-score of 1.2.
`CC(CCN1CCCCc2nc(C)c(C)cc21)=NOC(C)CN1CCCCc2nc(C)c(C)cc21` (stereo not given) showed a composite z-score of -0.142.
Work on `O=C(NN=C1C[C@@H](O)[C@@H](O)[C@@H]2[C@@H]3C(=O)N(c4cccc(Oc5ccccc5)c4)C(=O)[C@@H]3CC[C@H]12)OCc1ccccc1` yielded a composite z-score of 0.0708.
Compound `CCOC(=O)CCN1C(=O)[C@H]2[C@H]3[C@H](O)[C@H](O)CC(=O)[C@H]3CC[C@H]2C1=O` has a composite z-score of -0.202.
`O=C1O[C@@H](c2ccccc2)[C@@H](c2ccccc2)N2[C@@H](c3ccc(OCCO)cc3)[C@]3(C(=O)Nc4ccc(C#CCCO)cc43)[C@@H](C(=O)N3CCCCCCC3)[C@H]12` showed a composite z-score of 2.25.
`c1ccc(C2NCCc3c2[nH]c2ccccc32)cc1` (stereo not given) showed a composite z-score of -0.227.
